The nature of assay [1]: ATG_TCF_b_cat_CIS: Attagene CIS-FACTORIAL HepG2 Assay for human T-Cell-Factor with beta-catenin (TCF/b-cat) (AID 2282965). As to conditions: HepG2 TCF/beta-catenin cis-reporter transcription, actives raise or lower the signal. In outline:
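Endogenous transcription factor activity is captured through cis-promoter reporter constructs transiently introduced into human HepG2 liver cells. Induced reporter mRNA is measured after 24 h and fitted bidirectionally relative to DMSO.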

Assay [2] can be described thus: ATG_TAL_CIS: Attagene CIS-FACTORIAL HepG2 Assay for human TAL Basal Promoter (AID 2282966).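 Note: background control endpoint measuring basal TAL promoter reporter mRNA not a specific factor.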 As to conditions: HepG2 Attagene cis-factorial TAL promoter reporter; actives raise or lower the signal. Summed up: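 HepG2 cells transiently transfected with multiplexed cis-promoter reporter units, dosed 24 h. Reporter mRNA quantified by RT-PCR, 6-FAM labelling, HpaI digestion and capillary electrophoresis; TAL basal promoter serves as background control, fitted bidirectionally versus DMSO.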

Assay [3] is described as follows: ATG_TGFb_CIS: Attagene CIS-FACTORIAL HepG2 Assay for human Transforming Growth Factor (TGF) (AID 2282967). As to conditions: HepG2 Attagene CIS TGFb reporter, mRNA transcription; actives raise or lower the signal. Summed up:
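Liver HepG2 line, cis-factorial reporter panel, 24 h dosing. Quantitation: RT-PCR products labeled with 6-FAM, cut with HpaI, resolved by capillary electrophoresis; DMSO-referenced bidirectional analysis.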

Assay [4] in a line: ATG_VDRE_CIS: Attagene CIS-FACTORIAL HepG2 Assay for human Vitamin D Receptor Element (VDRE) (AID 2282968). As to conditions: HepG2 VDRE cis-reporter transcription, actives raise or lower the signal. In outline: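 In transiently transfected HepG2 liver cells, gain or loss of reporter mRNA after 24 h exposure is scored relative to DMSO, using fluorescence detection by capillary electrophoresis of RT-PCR products.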

For assay [5], the target named is Nuclear receptor subfamily 1 group I member 3 (Homo sapiens) (UniProt Q14994). Description: ATG_CAR_TRANS: Attagene TRANS-FACTORIAL HepG2 Assay for human Constitutive Androstane Receptor (CAR) (AID 2282969; active = hit-call score of the fitted dose curve at least 0.9, where 1 is the maximum;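 note: activators raise reporter mRNA above DMSO so AC50 marks induction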). As to conditions: HepG2 Attagene TRANS-FACTORIAL CAR reporter. In outline:
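Readout is reporter mRNA induction, quantified by fluorescent primer extension and capillary electrophoresis after RT-PCR. Cells were HepG2 transiently carrying chimeric NR-Gal4 constructs with GAL4-UAS reporters, treated for 24 h; activity scored upward from DMSO.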

For assay [6], the target named is Estrogen receptor (Homo sapiens) (UniProt P03372). Description: ATG_ERa_TRANS: Attagene TRANS-FACTORIAL HepG2 Assay for human Estrogen Receptor alpha (ERa) (AID 2282970; active = hit-call score of the fitted dose curve at least 0.9, where 1 is the maximum). As to conditions: HepG2 Attagene TRANS ERa GAL4 reporter, mRNA. Summed up: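 HepG2 cells transiently transfected with multiplexed GAL4-UAS reporter units read out chimeric NR-Gal4 activity. After 24 h compound exposure, reporter mRNA was quantified by RT-PCR, 6-FAM labeling, HpaI digestion and capillary electrophoresis, relative to DMSO.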

The target in assay [7] is X-box-binding protein 1 (Homo sapiens) (UniProt P17861). Description: ATG_Xbp1_CIS: Attagene CIS-FACTORIAL HepG2 Assay for human X-box Binding Protein 1 (XBP1) (AID 2282972). As to conditions: HepG2 XBP1 cis-element reporter, Attagene multiplex; actives raise or lower the signal. In outline:
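Fluorescence-labelled cDNA fragments from reporter transcripts, separated by capillary electrophoresis, give the signal. Source: HepG2 cells transfected with promoter-driven reporter units, harvested 24 h post-dose. DMSO served as reference for bidirectional curve fitting.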

Assay [8] addresses Estrogen-related receptor gamma (Homo sapiens) (UniProt P62508). Description: ATG_ERRg_TRANS: Attagene TRANS-FACTORIAL HepG2 Assay for human Estrogen-Related Receptor gamma (ERRg) (AID 2282977; active = hit-call score of the fitted dose curve at least 0.9, where 1 is the maximum;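 note: hits increase reporter signal over DMSO so potencies reflect activators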). As to conditions: HepG2 Attagene TRANS reporter, ERRg transactivation. Summed up:
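HepG2 cells transiently transfected with multiplexed GAL4-UAS reporter units and chimeric NR-Gal4 constructs were exposed to test chemicals for 24 h. Reporter mRNA was measured by RT-PCR, 6-FAM primer extension, HpaI digestion and capillary electrophoresis; gain-of-signal versus DMSO.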

Assay [9] is described as follows: ATG_GAL4_TRANS: Attagene TRANS-FACTORIAL HepG2 Assay for GAL4 (Internal Marker) (AID 2282976; active = hit-call score of the fitted dose curve at least 0.9, where 1 is the maximum). As to conditions: HepG2 Attagene TRANS GAL4 internal marker reporter. In outline:
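Background-control readout: GAL4-UAS reporter transcript in transiently transfected HepG2 cells after 24 h compound exposure. Measured by RT-PCR, 6-FAM primer extension, HpaI digest and capillary electrophoresis; gain-of-signal fit versus DMSO.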

A short description of assay [10]: ATG_M_19_TRANS: Attagene TRANS-FACTORIAL HepG2 Assay for M19 Transcription Factor (Internal Marker) (AID 2282974; active = hit-call score of the fitted dose curve at least 0.9, where 1 is the maximum). As to conditions: HepG2 Attagene TRANS-FACTORIAL M19 internal marker reporter. Summed up:
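HepG2 transiently transfected with GAL4-UAS multiplex reporter constructs, exposed 24 h; reporter RNA quantified by RT-PCR, 6-FAM labeling, HpaI digestion and capillary electrophoresis; internal background marker fitted upward versus DMSO.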

Records with an inconclusive call do not appear. Active and inactive are the calls of the source. Rule for the calls, unless noted: active = hit-call score of the fitted dose curve at least 0.9, where 1 is the maximum; inactive = score below 0.9.

Outcome and AC50 data for 21 compounds are collected here from PubChem BioAssay (EPA / NIEHS).

By AC50 is commonly meant the concentration giving half of the maximal activity seen.

Sequence of X-box-binding protein 1 (Homo sapiens) (P17861 whole entry, looked up, the tested form may be a part): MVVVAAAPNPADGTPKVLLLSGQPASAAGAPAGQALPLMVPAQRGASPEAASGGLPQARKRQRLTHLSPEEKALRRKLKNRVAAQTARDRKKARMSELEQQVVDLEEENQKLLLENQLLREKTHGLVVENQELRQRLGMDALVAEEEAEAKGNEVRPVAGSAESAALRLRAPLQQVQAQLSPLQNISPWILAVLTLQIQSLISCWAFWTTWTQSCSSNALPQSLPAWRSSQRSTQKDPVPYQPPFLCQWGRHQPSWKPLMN
Sequence of Nuclear receptor subfamily 1 group I member 3 (Homo sapiens) (Q14994 whole entry, looked up, the tested form may be a part): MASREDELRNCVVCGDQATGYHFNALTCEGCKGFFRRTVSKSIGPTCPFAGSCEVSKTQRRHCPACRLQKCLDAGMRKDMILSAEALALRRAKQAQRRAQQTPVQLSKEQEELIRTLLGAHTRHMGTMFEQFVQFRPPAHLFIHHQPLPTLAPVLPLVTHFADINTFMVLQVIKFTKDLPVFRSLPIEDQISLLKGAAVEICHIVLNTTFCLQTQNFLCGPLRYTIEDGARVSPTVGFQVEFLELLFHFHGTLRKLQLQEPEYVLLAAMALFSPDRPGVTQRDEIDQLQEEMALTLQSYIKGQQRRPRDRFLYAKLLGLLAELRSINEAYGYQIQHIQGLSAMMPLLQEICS
Sequence of Estrogen receptor (Homo sapiens) (P03372 whole entry, looked up, the tested form may be a part): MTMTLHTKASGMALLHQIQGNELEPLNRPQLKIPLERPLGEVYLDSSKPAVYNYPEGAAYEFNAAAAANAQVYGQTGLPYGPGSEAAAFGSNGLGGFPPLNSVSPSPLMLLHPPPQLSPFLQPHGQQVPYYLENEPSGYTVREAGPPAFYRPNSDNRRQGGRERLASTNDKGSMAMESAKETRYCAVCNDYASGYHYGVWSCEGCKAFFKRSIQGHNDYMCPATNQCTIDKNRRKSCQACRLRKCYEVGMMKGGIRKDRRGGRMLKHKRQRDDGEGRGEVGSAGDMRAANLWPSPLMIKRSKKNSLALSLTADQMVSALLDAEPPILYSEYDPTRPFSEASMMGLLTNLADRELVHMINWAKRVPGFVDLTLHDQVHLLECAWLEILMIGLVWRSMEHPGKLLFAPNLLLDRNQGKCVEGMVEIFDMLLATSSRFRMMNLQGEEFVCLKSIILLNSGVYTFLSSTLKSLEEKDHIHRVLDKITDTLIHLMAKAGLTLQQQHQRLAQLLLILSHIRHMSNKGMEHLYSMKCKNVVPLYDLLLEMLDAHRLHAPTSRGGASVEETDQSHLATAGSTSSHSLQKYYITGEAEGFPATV
Sequence of Estrogen-related receptor gamma (Homo sapiens) (P62508 whole entry, looked up, the tested form may be a part): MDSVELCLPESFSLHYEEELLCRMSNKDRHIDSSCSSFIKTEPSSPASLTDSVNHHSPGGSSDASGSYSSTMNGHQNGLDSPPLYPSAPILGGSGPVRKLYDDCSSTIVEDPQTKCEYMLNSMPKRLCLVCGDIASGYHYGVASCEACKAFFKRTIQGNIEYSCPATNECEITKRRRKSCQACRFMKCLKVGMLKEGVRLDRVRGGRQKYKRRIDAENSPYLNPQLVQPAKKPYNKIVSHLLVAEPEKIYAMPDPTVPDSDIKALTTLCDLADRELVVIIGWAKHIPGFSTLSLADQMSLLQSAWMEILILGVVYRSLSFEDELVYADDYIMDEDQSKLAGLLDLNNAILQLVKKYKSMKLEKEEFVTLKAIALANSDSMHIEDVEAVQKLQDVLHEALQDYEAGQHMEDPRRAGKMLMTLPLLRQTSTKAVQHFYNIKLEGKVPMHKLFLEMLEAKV

As for `CC1(C)NC(=O)NC1=O`, the result in assay [1], in [2], in [3], in assay [4], in [5] and in assay [7] was inactive. For the same compound, in assay [6], the AC50 was 26.3 µM (active).

Take `Cc1ccccc1Cl`: the outcome in [1], in assay [2], in assay [3], in assay [4] and in assay [7] was inactive.

With `CNCc1cc(F)ccc1Oc1ccc(Cl)c(Cl)c1`, the result in assay [1], in assay [2], in assay [3], in assay [4] and in assay [7] was inactive.

On to `CC(C)c1ccc(C(=O)N=C(N)N)cc1S(C)(=O)=O`, for which the compound was classed as inactive in [1], in [2], in assay [3], in [4] and in assay [7].

Consider `CCNc1cccc(C)c1`, for which the call in [1], in assay [2], in assay [3], in [4], in assay [5] and in [7] was inactive. Further, the outcome in assay [8] was inactive.

Regarding `CC(C)(C)c1cc(O)c(C(C)(C)C)cc1O`, the AC50 in [1] was 8.01 µM (active); in [4], 32 µM (active); in assay [7], 37.6 µM (active). Moreover, the compound was called inactive in assay [2], in assay [3], in assay [6] and in assay [9].

Take `CCc1c(C(=O)NN2CCCCC2)nn(-c2ccc(Cl)cc2Cl)c1-c1ccc(Br)cc1`: the AC50 is 3.53 µM (active) in [1] and 1.38 µM (active) in [4]. In addition, the call in assay [2], in [3], in assay [6] and in [7] was inactive.

As for `Cc1cc(NC(=O)C(=O)O)cc(C)c1Oc1ccc(O)c2c1CCC2`, the compound was called inactive in assay [1], in [2], in assay [3], in assay [4], in assay [5] and in assay [7]. Moreover, the outcome in assay [9] and in [8] was inactive.

Take `NCC1(Cc2noc(=O)[nH]2)CCCCC1`: the outcome in assay [1], in [2], in [3], in assay [4], in assay [5] and in [7] was inactive. Besides, the outcome in [9] was inactive.

For the compound `NC(=O)Cn1c(=O)cc(CCN2CCN(c3nccc4sccc34)CC2)c2ccc(F)cc21`, the AC50 in assay [1] was 30.9 µM (active). Besides, the outcome in assay [2], in [3], in [4], in assay [6], in assay [7] and in assay [10] was inactive. The outcome in assay [9] and in assay [8] was inactive.

On to `NS(=O)(=O)c1cc2c(cc1Cl)NCNS2(=O)=O`, for which the call in assay [1], in assay [2], in assay [3], in [7], in assay [9] and in [8] was inactive. For the same compound, the AC50 in [4] was 4.41 µM (active).

As for `CCCc1cc(=O)[nH]c(=S)[nH]1`, the call in assay [1], in assay [2], in assay [3], in assay [7] and in [9] was inactive.

Take `Nc1nc(N)c2nc(CNc3ccc(C(=O)N[C@@H](CCC(=O)O)C(=O)O)cc3)cnc2n1`: in assay [1], the AC50 was 116 µM (active). The outcome in assay [2], in [3], in assay [4], in assay [7] and in assay [8] was inactive.

Take `Nc1ccc2c(c1)C(=O)c1ccccc1C2=O`: the call in assay [1], in assay [2], in assay [3], in assay [5] and in assay [7] was inactive. The AC50 in assay [6] was 13.6 µM (active).

Consider `C=CCOC(=O)c1ccccc1C(=O)OCC=C`, for which the compound was called inactive in assay [1], in assay [2], in assay [3], in [7], in [10] and in [9].

Regarding `CN1CCCC1=O`, the compound was called inactive in assay [1], in assay [2], in [3], in assay [4] and in assay [7].

With `CC(=O)Oc1ccccc1C(=O)O`, the half-maximal activity concentration (AC50) in assay [1] was 162 µM (active); in [4], 82.9 µM (active). Moreover, the compound was called inactive in [2], in assay [3] and in assay [7].

Turning to `NCCO`, the compound was classed as inactive in assay [1], in assay [2], in assay [3], in assay [7] and in [9].

As for `Nc1ccccc1N`, the compound was called inactive in assay [1], in assay [3] and in [5]. Besides, the half-maximal activity concentration (AC50) in assay [4] was 34.8 µM (active); in [7], 51.8 µM (active).

Take `COc1cc(S(=O)(=O)O)c(C)cc1N=Nc1c(O)ccc2cc(S(=O)(=O)O)ccc12`: the result in [1], in assay [3], in assay [4], in [5], in [7] and in [9] was inactive.

Consider `CCCCCCCCCCCCCO`, for which the AC50 in assay [1] is 34.3 µM (active); in assay [6], 65.7 µM (active). Further, the compound was classed as inactive in assay [3], in assay [4], in assay [5], in assay [7] and in assay [10].
